# Experimental data as given in PubChem BioAssay AID651704 (Broad Institute, 2012).
# “And” between values parts separate entries of the source, which are not always exact repeats. Equal values may be shown once. About 1,600 (0.46%) of roughly 350,000 compounds were called active.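 The calls were made as follows: active = every replicate reaching a set inhibition limit, whatever the replicate mean (cut at about 25% in these data); inconclusive = mean inhibition reaches that limit but some replicates miss it; inactive = the rest.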 For the sample, actives were picked, then their nearest neighbours and some compounds at random.
# Molecular target: Protein AF-9 (Homo sapiens) (UniProt P42568)
# Sequence (P42568 whole entry, looked up): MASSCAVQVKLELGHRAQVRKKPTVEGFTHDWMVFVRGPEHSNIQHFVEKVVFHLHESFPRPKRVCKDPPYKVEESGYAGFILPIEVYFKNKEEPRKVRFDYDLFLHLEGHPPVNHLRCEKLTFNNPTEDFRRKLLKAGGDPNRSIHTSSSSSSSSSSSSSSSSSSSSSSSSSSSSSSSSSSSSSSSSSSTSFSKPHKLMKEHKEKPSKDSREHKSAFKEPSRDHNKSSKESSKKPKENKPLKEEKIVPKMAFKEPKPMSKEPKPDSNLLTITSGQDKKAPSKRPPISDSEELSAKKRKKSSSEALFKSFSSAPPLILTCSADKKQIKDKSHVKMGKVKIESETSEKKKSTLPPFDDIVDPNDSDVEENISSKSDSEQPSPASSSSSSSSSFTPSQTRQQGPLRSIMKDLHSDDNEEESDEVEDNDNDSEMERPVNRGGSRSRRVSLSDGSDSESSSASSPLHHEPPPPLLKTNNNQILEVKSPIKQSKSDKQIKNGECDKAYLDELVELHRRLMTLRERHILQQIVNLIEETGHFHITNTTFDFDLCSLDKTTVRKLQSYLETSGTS
# Experiment: inhibitors of AF4 peptide binding to AF9, primary screen, biochemical, AlphaScreen, biotin-AF4 peptide, FLAG-AF9, single point (AID 651704);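 also: 0% = plate neutral control median and 100% = total signal loss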
# Conditions: at 10 µM, active compounds read high
row,SMILES,inhibition
1,COc1ccc2c(c1)c(=Cc1ccc(N(C)C)cc1)c1cc(-c3ccccc3)[n+](C)n12,67.9% (active)
2,COc1ccc2c3c(n(C)c2c1)[C@H](CO)N(C(C)=O)CC31CN(C(=O)c2cnccn2)C1,-3.28% (inactive)
3,O=C(NCc1ccccc1)C1CCCN(c2nc3ccsc3c(=O)s2)C1 (stereo not given),-3.41% (inactive)
4,COCC#Cc1ccc([C@@H]2[C@H]3CN(C(=O)C4CCOCC4)CC(=O)N3[C@H]2CO)cc1,-0.325% (inactive)
5,CC(=O)c1c(N2CCN(c3ccc(F)cc3)CC2)nc(=S)n(-c2ccccc2)c1C,26.4% (active)
6,O=C(C[C@@H]1CC[C@@H]2[C@H](COC[C@@H](O)CN2S(=O)(=O)c2ccccc2)O1)NCC1CCCCC1,33.9% (active)
7,CCCNC(=O)N1CC2(CCN(C(=O)C3CC3)CC2)c2c([nH]c3cc(OC)ccc23)[C@H]1CO,-0.242% (inactive)
8,COC(=O)c1c(C)oc(C)c1S(=O)(=O)NCc1ccc(Cl)cc1,28.9% (active)
9,CCCNC(=O)N1C[C@H](C)[C@@H](OC)CN(C)C(=O)c2ccc(NC(=O)CC)cc2OC[C@@H]1C,-2.2% (inactive)
10,COc1cccc(S(=O)(=O)Nc2ccc3c(c2)[C@H]2C[C@H](CC(=O)N4CCCCC4)O[C@@H](CO)[C@H]2O3)c1,0.52% (inactive)
11,C[C@@H]1CN([C@@H](C)CO)C(=O)CCCn2nncc2CO[C@H]1CN(C)C(=O)CCCN(C)C,-5.71% (inactive)
12,C[C@@H]1CN([C@@H](C)CO)C(=O)c2cc(-c3cccnc3)cnc2O[C@@H]1CN(C)C(=O)C1CC1,-2.51% (inactive)
13,COc1cccc2sc3cc(NCC[C@@H]4CCCN4C)ccc3c(=O)c12,3.58% (inactive)
14,COCC#Cc1ccc2c(c1)O[C@@H](CN(C)Cc1ccccn1)[C@@H](C)CN([C@@H](C)CO)S2(=O)=O,-4.38% (inactive)
15,COc1ccccc1-c1cnc2c(c1)C(=O)N([C@H](C)CO)C[C@H](C)[C@@H](CN(C)CC1CCOCC1)O2,-1.31% (inactive)
16,COc1cccc(-c2ccc([C@@H]3[C@H]4CN(C(=O)c5cccnc5)CC(=O)N4[C@H]3CO)cc2)c1,0.197% (inactive)
17,COc1ccc2c3c(n(C)c2c1)[C@H](CO)N(Cc1cccnc1)CC31CCN(Cc2cccnc2)CC1,13.7% (inactive)
18,CO[C@@H]1CN(C)C(=O)c2ccc(NC(=O)C3CCCC3)cc2OC[C@H](C)NC[C@@H]1C,-0.502% (inactive)
19,COc1ccc(NS(=O)(=O)c2cc3c(cc2C)N(C(C)=O)CCO3)cc1,52.8% (active)
20,CC1CCN(C(=O)c2ccc3c(c2)NC(=O)CN3)CC1,4.92% (inactive)
21,CO[C@H]1CN(C)C(=O)c2cc(NS(=O)(=O)CC(F)(F)F)ccc2OC[C@H](C)N(C(=O)c2ccc3c(c2)OCO3)C[C@H]1C,-1.49% (inactive)
22,COc1cccc(CNC(=O)CN2C(=O)NC(Cc3ccccc3)(c3ccccc3)C2=O)c1 (stereo not given),-3.3% (inactive)
23,Cc1noc(C)c1NC(=O)Nc1ccc2c(c1)CC(=O)N([C@H](C)CO)C[C@@H](C)[C@@H](CN(C)S(=O)(=O)c1ccc(Cl)cc1)O2,-0.675% (inactive)
24,Cc1cc2oc(=O)cc(CN3CCN(Cc4ccccc4)CC3)c2cc1C,2.48% (inactive)

row,SMILES,inhibition
1,Cn1cnc(S(=O)(=O)NC[C@@H]2CC[C@@H]3[C@@H](CN3Cc3nccs3)O2)c1,-5.79% (inactive)
2,COc1ccccc1NC(=O)N1CC(=O)N2[C@H](CO)[C@@H](c3ccc(C#Cc4ccc(F)cc4)cc3)[C@H]2C1,2.6% (inactive)
3,O=C(c1ccc(F)cc1)N1CCC(n2nnc3ccccc32)CC1,-0.54% (inactive)
4,COc1ccc(S(=O)(=O)Nc2ccc3c(c2)CC(=O)N([C@@H](C)CO)C[C@@H](C)[C@@H](CN(C)Cc2ccc(C(=O)Nc4ccccc4N)cc2)O3)cc1,-0.302% (inactive)
5,C[C@H](CO)N1C[C@H](C)[C@@H](CN(C)Cc2ccc(Oc3ccccc3)cc2)Oc2ccc(NS(=O)(=O)c3ccc(F)cc3)cc2CC1=O,1.77% (inactive)
6,C[C@H](CO)N1C[C@H](C)[C@@H](CN(C)Cc2ccc3c(c2)OCO3)OCCCC[C@H](C)Oc2ccc(NC(=O)Nc3ccc(C(F)(F)F)cc3)cc2C1=O,4.81% (inactive)
7,COc1ccc2c3c([nH]c2c1)[C@H](CO)N(C(=O)Nc1ccc(F)cc1)CC31CCN(CC2CCOCC2)CC1,11% (inactive)
8,COc1ccccc1NC(=O)Nc1nc(CC(=O)Nc2ccccc2F)cs1,0.499% (inactive)
9,O=C([C@@H]1[C@@H](CO)[C@@H]2Cn3c(ccc(-c4ccccc4F)c3=O)[C@H]1N2C(=O)C1CCC1)N1CCCCC1,-3.29% (inactive)
10,N#Cc1cccc(-c2ccc(C3[C@@H]4CN(C(=O)C5CCC5)C[C@H]3N4)cc2)c1 (stereo not given in full),-2.89% (inactive) and 1.48% (inactive)
11,CO[C@@H]1CC[C@@H]2CCOc3ccc(C#N)cc3C(=O)N(C)C[C@@H](C)C(=O)N(C)C[C@@H]1O2,3.45% (inactive)
12,COCCNC(=O)C[C@@H]1C[C@@H]2c3cc(NS(=O)(=O)c4ccccc4)ccc3O[C@@H]2[C@H](CO)O1,-1.39% (inactive)
13,O=C(C[C@@H]1C=C[C@H](NC(=O)Nc2ccccc2F)[C@@H](CO)O1)NCc1ccccc1,-2.34% (inactive)
14,COc1ccc(NC(=O)Nc2ccc3c(c2)[C@H]2C[C@H](CC(=O)NC4CCCC4)O[C@@H](CO)[C@H]2O3)cc1,0.232% (inactive)
15,O=C(NCCc1cccc(F)c1)C1CCCN(c2nc3ccccc3s2)C1 (stereo not given),39.3% (active)
16,COc1cccc(C#Cc2ccc([C@@H]3[C@H](C#N)N[C@H]3CO)cc2)c1,-2.01% (inactive)
17,C=Cn1cc[n+](CC(=O)c2ccc(OC)c(OC)c2)c1,28.8% (active)
18,C=CCOC(=O)[C@H]1[C@@H]2C(=O)O[C@@H](c3ccccc3)[C@@H](c3ccccc3)N2[C@@H](c2ccc(OCCOC(=O)[C@H]3C[C@H]4C(=O)NCC(=O)N4[C@H]3c3ccc(O)cc3)cc2)[C@]12C(=O)Nc1ccccc12,0.736% (inactive)
19,O=C(c1ccccn1)N1CC2(C1)[C@H](c1ccccc1)[C@H](CO)N2C(=O)C1CCCC1,-1.83% (inactive)
20,COc1ccccc1-c1cc(NC(C)=O)c2ncc(-c3ccc(F)cc3)n2c1,-6.86% (inactive)
21,CC(C)=CCCC1(C)C=Cc2c(ccc3c2[nH]c2cc(O)c(C)cc23)O1 (stereo not given),26.9% (active)
22,COc1ccc(N2CCN(C3CCCCC3NS(=O)(=O)c3ccccc3)CC2)cc1 (stereo not given),36.3% (active)
23,CCN(CC)c1ccc(/C=N/NC(=O)c2cnccn2)c(O)c1,-1.45% (inactive)
24,CCOc1cc(N2CCOCC2)c(OCC)cc1NC(=O)COc1cccc(Cl)c1,3.04% (inactive)

row,SMILES,inhibition
1,CCN(CC(=O)Nc1ccc(NC(C)=O)cc1)C(=O)C1CC(=O)N(c2ccc3c(c2)OCCO3)C1 (stereo not given),28% (active)
2,CN(C)C(=O)C[C@H]1C=C[C@@H](NC(=O)c2ccc(F)cc2)[C@@H](CO)O1,-2.41% (inactive)
3,O=C(Nc1nnc(COc2ccccc2)s1)Nc1ccccc1F,36% (active)
4,CN1CCC(CN)(N2CCN(c3ccccc3)CC2)CC1,33.8% (active)
5,CCNC(=O)C[C@H]1CC[C@@H](NC(=O)C2CCOCC2)[C@@H](CO)O1,1.25% (inactive)
6,COc1ccccc1NC(=O)Nc1nnc(Cc2ccc(F)cc2)s1,3.41% (inactive)
7,Cc1ccc(S(=O)(=O)N2C[C@@H](O)COC[C@@H]3O[C@H](CC(=O)NCc4ccc(Cl)c(Cl)c4)CC[C@H]32)cc1,0.126% (inactive)
8,COCCNC(=O)C1CCN(C(=O)C2CC(=O)N(c3ccc(C)cc3)C2)CC1 (stereo not given),50.4% (active)
9,C[C@@H]1CCCCO[C@H](CN(C)C(=O)Nc2ccc3c(c2)OCO3)[C@@H](C)CN([C@@H](C)CO)C(=O)c2cc(NC(=O)CCC(F)(F)F)ccc2O1,7.93% (inactive)
10,CC=Cc1ccc2n(c1=O)C[C@H]1[C@H](CO)[C@@H](C(=O)NC3CCCC3)[C@@H]2N1C(=O)c1cnccn1 (mixture of isomers),-3.71% (inactive)
11,CC(C)(C)[S@](=O)N1Cc2cc(C(=O)N[C@@H]3CCN(Cc4ccccc4)C3)nc(-c3cccc(-c4ccncc4)c3)c2[C@@H]1CCO,4.53% (inactive)
12,CCCNC(=O)N1CCC2(CC1)CN(Cc1ccccc1)[C@H](CO)c1[nH]c3cc(OC)ccc3c12,1.99% (inactive)
13,O=C(Nc1ccccc1)N1CC(=O)N2[C@@H](CO)[C@H](c3ccc(C#CC4CCCC4)cc3)[C@@H]2C1,7.61% (inactive)
14,CN(Cc1c(F)cccc1Cl)C(=O)CNC(=O)c1ccc2c(c1)OCO2,34.1% (active)
15,COc1ccc(-n2nnnc2SCC(=O)c2ccc(OC)c(OC)c2)cc1,-42.4% (inactive)
16,C/C(=N/NS(=O)(=O)c1ccccc1)c1ccc(NC(=O)C(F)(F)F)cc1,1.28% (inactive)
17,CC(C)CC#Cc1ccc2c(c1)O[C@@H](CN(C)C(=O)Nc1ccccc1F)[C@@H](C)CN([C@@H](C)CO)S2(=O)=O,1.25% (inactive)
18,C[C@@H]1CN([C@@H](C)CO)C(=O)c2c(c3ccccc3n2C)-c2ccccc2CO[C@@H]1CN(C)Cc1cccc(C(=O)O)c1,-2.44% (inactive)
19,Cc1c(C)n(Cc2ccc(Cl)cc2)c2ccc(C(=O)NCCCN3CCOCC3)cc12,26.6% (active)
20,CN1CCN(CCNC(=O)Nc2ccc([N+](=O)[O-])cc2)CC1,-2.1% (inactive)
21,COc1cccc(NC(=O)N[C@@H]2CC[C@H](CC(=O)NCc3ccccn3)O[C@H]2CO)c1,-1.32% (inactive)
22,COc1cccc(C2c3[nH]c4ccccc4c3CCN2Cc2cccc(C)n2)c1 (stereo not given),16.4% (inactive)
